# Tests used:
# Experiment in all cases: PBM binding z-score (relative to random genomic background probes); higher = stronger binding; sequences stand for … in GC…GCGATTGACAGCGTAGAATGAAGG
# [1] = system: RARb homodimer (NR concentration 270 nM)
# Outline: (§1)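 Ligand-free nuclear receptor dimers were applied to custom Agilent 4×180K protein-binding microarrays whose double-stranded probes carried direct-repeat seeds, single-nucleotide variants, half-site ablations and random human genomic background sequences in 34-nt variable regions. Incubation lasted 1 h. Binding z-scores were computed against the random background probes from regression-normalized fluorescence.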
# [2] = system: RARg:RXRa (NR concentration 270 nM, RXRa partner concentration 90 nM)
# Outline: as §1
# [3] = system: RARg homodimer (NR concentration 270 nM)
# Outline: as §1
# [4] = system: RXRa DBDmut IVT, anti-RXR (DBD mutation: RXRa K156A/R161A, NR concentration 90 nM)
# Outline: as §1
# [5] = system: RXRa homodimer (NR concentration 180 nM)
# Outline: as §1
# [6] = system: THRa:RXRa (NR concentration 90 nM, RXRa partner concentration 90 nM)
# Outline: as §1
# [7] = system: THRa homodimer (NR concentration 90 nM)
# Outline: as §1
# [8] = system: VDR homodimer (NR concentration 270 nM)
# Outline: as §1
Sequence,PBM binding z-score [1],PBM binding z-score [2],PBM binding z-score [3],PBM binding z-score [4],PBM binding z-score [5],PBM binding z-score [6],PBM binding z-score [7],PBM binding z-score [8]
CAAACTAGGTCAAGAGGTAAAAGTCCGCTTCCCG,3.32,4.71,4.74,1.44,3.45,2.99,1.2,0.657
ACTCGGAGGACAAGGGTCAGAGCTACGCCAGTGA,3.36,3.88,3.19,0.24,2.82,2.28,0.361,1.05
TGGAGTAGGTTAGGGGCATTCAGAATGGCGTCGA,1.6,0.847,0.846,-0.404,0.803,1.51,1.06,1.57
ACTATTAGTTGAGACGAGGGCAACCGCTAGGTTG,1.35,0.408,0.507,0.704,0.516,2.66,0.222,0.863
CGTCCAAGGTCAATGCTAGGTAAGTGAAAGCATT,3.93,5.7,6.12,3.33,4.48,3.84,2,2.06
TCATATAGGTAAAATGTGAAAGTCGGTGTGGTAA,-0.199,0.0549,-0.0961,1.45,0.646,-0.0922,-0.336,-0.00299
CCTAGCAGGCCAGGGTCAGTCAAGCATTTCGCTT,2.16,2.07,1.85,-0.296,1.65,1.75,0.116,0.172
CCTAGCAGGCCAGGGTCACTCAAGCATTTCGCTT,2.82,3.21,2.84,0.493,3.9,2.92,1.2,1.25
ATCGAAAGGTCGGAGGTGAGTATACCCACCCGAA,2.03,3.26,3,0.388,3.28,1.77,-0.0288,0.152
GATTCAGGGTCAAGGCCAGAGTACGCGTATTGAT,4.04,6.08,5.81,3.03,7.1,3.87,2,3.02
CGTCCCAGGTCAGAGAGGTCAGTGAATGCCGAGT,4.89,5.03,5.73,1.72,4.33,4.24,2.92,4.31
AATACAGGGTTACTAGGCCAGAGTAGGTACGAAT,0.925,1.24,0.893,0.264,1.57,1.07,0.206,0.675
CCGACTGGGCCAAAAAGGTCATTGATGCCGATAA,4.22,4.39,3.5,0.66,4.52,3.14,0.199,2.14
GCTTGTAGATCAAAGTTAAGAAAGACTAAGCTAA,-0.8,-0.501,-0.292,-0.0516,-0.495,-0.445,-1.4,-0.623

# Reference: the supplement of paper PMC6555819
